Out of some 320,000 compounds screened, about 2,100 (0.66%) were called active. Roughly 53% stayed inconclusive and do not appear here. Calls come from the whole dose curve; as a rule, active = well fitted inhibition curve with a large enough effect in the signal ratio, with a control signal flat (not every such curve was filed as active); inconclusive = small, poorly fitted or top-dose-only effect, or effect the other way, or a change in a side signal; inactive = flat fitted curve, though single readings scatter; the % refers to the signal ratio. The full list was thinned out, with actives kept by preference.
Potency is the fitted concentration of half-maximal effect.

The assay in a line: qHTS Assay for Lipid Storage Modulators in Drosophila S3 Cells.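 For cell number change: cells counted by Cell Tracker Red CMTPX staining in the red channel.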 For lipid storage change, negative = inhibition: % is set by controls: 0 for no effect and ±100 for the full control effect. To be noted: BODIPY lipid droplet fluorescence, 18-24 h, cells fed with added oleic acid; cell number change: measured here: cell count max response; series mostly up to 46.1 µM. The procedure, abridged:
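Laser-scanning cytometry quantifies lipid droplet accumulation (500–530 nm total intensity; droplet/cell object ratio) in oleic acid-fed (400 uM added) Drosophila S3 cells treated with a concentration series. 20 uM Triacsin C defined 100% inhibition.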
For the molecule `Cc1ccc(NC(=O)C(C)OC(=O)COc2cccc(C(F)(F)F)c2)cc1` (centres undefined), the Potency entry was “inactive” and the cell number change is 3.29%. With `Cc1onc(C(=O)N2CCN(C(c3ccccc3)c3ccccc3)CC2)c1[N+](=O)[O-]`, the Potency result is “inactive” and the cell number change turned out to be 3.65%. For the molecule `O=C(COC(=O)c1cccnc1Cl)Nc1cccc(S(=O)(=O)N2CCCCC2)c1`, the Potency entry was “inactive” and the cell number change is -11.8%. In the case of `C=CCn1c(C)c(C(C)=O)c(N2CCOCC2)nc1=S`, the Potency was 23.1 µM (active) and the cell number change was found to be -4.96%. Take `CC(=O)c1c(COC(=O)c2ccc(Cl)cc2)nc2ccccc2[n+]1[O-]`: the Potency entry was “inactive” and the cell number change is 15.2%. For the molecule `CCCCc1nc2ccccc2c(=O)n1NC(=O)c1c(O)c2ccccc2n(C)c1=O`, the Potency entry is “inactive” and the cell number change is -2.66%. For `COc1cc(NC(=S)NCc2cccnc2)cc(OC)c1` the same measures were 5.8 µM (active) and -12.6%.

As to `COc1ccc(/C=N/Nc2nc(-c3cccnc3)nc3ccccc23)cc1OC`, the Potency entry is “inactive” and the cell number change worked out at -0.944%.

Turning to `Cc1ccc(C2=NNC(C(O)C(O)C(O)C(C)O)S2)cc1` (centres undefined), the Potency entry is “inactive”.

With `Fc1cccc(NC(=S)N2CCc3ccccc32)c1`, the Potency entry was “inactive” and the cell number change is -4.05%. Take `COCCN(C(=O)c1ccccc1F)c1nc(-c2ccc(OC)cc2)cs1`: the Potency entry was “inactive” and the cell number change was found to be -17.2%. Take `CCCn1c(/C=N/Nc2nc3ccccc3[nH]2)nc2ccccc21`: the Potency is 13 µM (active) and the cell number change is -13.7%. Turning to `CCCCN(C(=O)C1CCCC1)c1c(N)n(CCC)c(=O)[nH]c1=O`, the Potency result is “inactive” and the cell number change is 10.4%.

Turning to `O=C(COc1ccc(/C=N/NC(=O)c2ccccc2O)cc1)Nc1ccccc1`, the cell number change is -17.8% and the lipid storage change, negative = inhibition is 9.4% [at 9.22 µM] (inactive).

Turning to `COc1ccc(C2CC(=O)C3=C(C2)Nc2ccccc2N(C(=O)CCC(=O)O)C3c2ccc(F)cc2)cc1OC` (centres undefined), the Potency entry was “inactive” and the cell number change was -2.28%. For `CCN(C(=O)c1ccccc1Cl)c1ccccc1`, the Potency is 23.1 µM (active). Consider `Cc1ccc(-n2c(C)nnc2SCC(=O)N2CCc3ccccc3C2)cc1`, for which the Potency entry is “inactive” and the cell number change was -10.8%. As for `COC(=O)CSc1nc(N2CCOCC2)c2c(c1C#N)CC(C)(C)N(C)C2`, the Potency entry was “inactive” and the cell number change came out at 15.3%. Consider `O=C(Nc1ccc2c(c1)OCO2)C1CC(c2ccccc2O)=NO1` (centres undefined), for which the Potency entry is “inactive” and the cell number change was 19.9%. Take `O=C(CN1C(=O)COc2ccccc21)Nc1ccc2c(c1)OCCO2`: the Potency result was “inactive” and the cell number change was 3.43%.

`OCC[n+]1ccc(/C=C/c2c[nH]c3ccccc23)cc1`: the Potency result is “inactive” and the cell number change was -1.83%. Take `COc1ccc(CCNC(=O)C2CC=CCC2C(=O)O)cc1` (centres undefined): the Potency result is “inactive” and the cell number change is 23.9%. For `COc1cccc(C(=O)Nc2nnc(S(=O)(=O)N3CCCC3)s2)c1` the same measures were 4.11 µM (active) and -14.5%.

Consider `CCOc1ccc(C(=O)COC(=O)c2nn(CC)c(=O)c3ccccc23)cc1`, for which the Potency entry is “inactive” and the cell number change was 18.9%. Turning to `O=C(CSc1nnc(-c2ccco2)n1-c1ccccc1)N1CCOCC1`, the Potency entry was “inactive”.

Regarding `O=C(Nc1cccc(NC(=O)c2ccccc2Cl)c1)c1ccc([N+](=O)[O-])o1`, the Potency entry is “inactive”. Take `COc1ccc(C(=O)Nc2nc(-c3ccccc3)c(C(C)=O)s2)c(OC)c1`: the Potency entry was “inactive” and the cell number change was -8.6%. Regarding `Cc1cc2c(NCc3ccccc3)ncnc2s1`, the Potency entry is “inactive” and the cell number change stood at -12.9%. For `Cn1c2ccccc2c(=O)c2ccc(C#Cc3ccc(N)cc3)cc21`, the Potency entry is “inactive” and the cell number change came out at 2.27%. In the case of `CC12CCC(C(=O)NCc3ccccc3)(OC1=O)C2(C)C` (centres undefined), the Potency result is “inactive” and the cell number change was -20.7%. With `COc1ccc(-n2c(=S)[nH]c3cc(C(=O)Nc4ccc(F)cc4)ccc3c2=O)c(OC)c1`, the Potency was 16.4 µM (active) and the cell number change is 32.1%. Consider `COc1ccccc1NC(=O)CCc1nnc2ccc(N3CCC4(CC3)OCCO4)nn12`, for which the Potency is 2.06 µM (active) and the cell number change was -20.4%. As to `CC(C)CC(=O)Nc1ccc(N2CCOCC2)cc1`, the Potency result was “inactive” and the cell number change worked out at -6.68%. Take `CCCCCn1c(=O)[nH]c2cc(C(=O)N3CCN(CC)CC3)ccc2c1=O`: the Potency entry was “inactive”. Consider `CC(C)NC(=O)CN(Cc1ccc2c(c1)OCO2)C(=O)CCC(=O)Nc1ccccn1`, for which the Potency is 18.4 µM (active) and the cell number change is 0.42%. For the molecule `CCCN1C(=O)c2ccc(C(=O)NC3=NCCS3)cc2C1=O`, the Potency entry was “inactive”. As to `COc1cccc(C(=O)Nc2nnc(S(=O)(=O)N(C)Cc3ccc(F)cc3)s2)c1`, the Potency is 29.1 µM (active) and the cell number change was -17.9%.

`CCN1CCc2nc(NC(=O)c3ccc4c(c3)OCCO4)sc2C1`: the Potency result was “inactive” and the cell number change is -22.4%. On to `Cc1cccc(N2CC(C(=O)Nc3nnc(SCc4cccnc4)s3)CC2=O)c1` (centres undefined), for which the Potency entry is “inactive” and the cell number change turned out to be 0.463%. In the case of `Cn1c(=O)c2c(nc(CN3CCN(C(=O)c4ccco4)CC3)n2Cc2ccccc2)n(C)c1=O`, the Potency entry is “inactive”.

In the case of `O=c1oc(-c2cc3ccccc3o2)nc2sc3c(c12)CCCC3`, the Potency result was “inactive” and the cell number change is -5.74%. Regarding `CCN1CCc2nc(NC(=O)c3ccc(S(=O)(=O)N(C)C)cc3)sc2C1`, the Potency result is “inactive”. `Cc1ccc(/C=C2/SC(=S)N(C3CCCCC3)C2=O)o1`: the Potency result was “inactive” and the cell number change was 14.1%. On to `COc1ccc(C2C(C(=O)NCc3cccnc3)c3ccccc3C(=O)N2C)cc1OC` (centres undefined), for which the Potency was 2.59 µM (active) and the cell number change is -17.1%. Regarding `Cc1csc(NC(=O)CSc2[nH]c(=O)ncc2C)n1`, the Potency result was “inactive”. For the molecule `Nn1c(SCC(=O)NC2CCCCC2)nnc1-c1ccc(Cl)cc1`, the Potency result was “inactive” and the cell number change is 17.9%. For `CCCOC(=O)c1ccc(OCC(O)CN2CCN(C(=O)c3ccccc3)CC2)cc1` (centres undefined), the Potency result was “inactive” and the cell number change was found to be 0.922%. For `COc1ccc(NC(=O)N2CCCC(CNS(=O)(=O)c3cccs3)C2)c(C)c1` (centres undefined) the same measures were “inactive” and -5.03%. As to `CCOC(=O)C(=NCCCN(C)C)NNc1ccc(Br)cc1`, the Potency result is “inactive” and the cell number change was 23.2%. Regarding `COC(=O)c1c(NC(=O)CSc2nnc(C)c(=O)[nH]2)sc(C)c1C`, the Potency result was “inactive” and the cell number change was -15.8%.

For the molecule `CCOC(=O)Cc1nnc(NC(=O)CSc2ccc(C)cc2)s1`, the Potency result is “inactive” and the cell number change is 10.4%.

On to `COc1ccccc1/C=C/C1C(C(=O)OCC(C)C)=C(C)N=C2SCCC(=O)N21` (centres undefined), for which the Potency result was “inactive” and the cell number change was 9.42%. Consider `COc1ccc(Nc2cc(C)c3cc([N+](=O)[O-])ccc3n2)cc1`, for which the Potency entry was “inactive” and the cell number change was found to be 3.7%. Turning to `COc1ccc2c(C)cc(N3CCCCCC3)nc2c1`, the Potency result is “inactive” and the cell number change amounted to 23.5%. For `O=C(CCN1C(=O)/C(=C/c2cccs2)SC1=S)Nc1ccc(C(=O)O)c(O)c1`, the Potency result was “inactive” and the cell number change was found to be -26.8%. For `N#Cc1cccc(S(=O)(=O)Nc2c(NC3CCCCC3)c3ccccc3oc2=O)c1`, in that order: “inactive” and -28.3%.

For `Cc1ccc(NC(=O)CSCC(=O)N2CCN(Cc3ccc4c(c3)OCO4)CC2)cc1`, the Potency result was “inactive” and the cell number change worked out at 21.6%. As for `CCOC(=O)/C(=N\NC(=O)c1ccccc1)c1ccccc1`, the Potency entry is “inactive” and the cell number change is 17.6%.

`COc1cnc(-c2ccccc2)nc1Sc1ccccc1`: the Potency entry was “inactive” and the cell number change is 14.5%.
